Measured values published in PubChem BioAssay AID493169 (National Center for Advancing Translational Sciences (NCATS), 2011).
Records with an inconclusive call do not appear. Active and inactive are the calls of the source. Calls come from the whole dose curve; as a rule, active = well fitted inhibition curve with a large enough effect; inconclusive = small, poorly fitted or top-dose-only effect; inactive = flat fitted curve, though single readings scatter.

Assay: CHOP2 Reporter Counterscreen Assay for Inhibitors of Ubiquitin-specific Protease USP2a;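 note: activated enterokinase alone at 50 pM in a cell-free format rather than USP2a or CHOP2; nearly all actives have a fitted effect of over 55% in size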
Settings: purified enterokinase, fluorogenic substrate, 485/531 nm; series mostly up to 38.3 µM; activity change, negative = inhibition: at the top concentration
Procedure, shortened: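 Cell-free counterscreen with pre-activated enterokinase alone (50 pM final) in 20mM Tris-HCl pH 8.0, 2mM CaCl2, 2mM beta-mercaptoethanol, 0.05% CHAPS; compound preincubation 30 min RT, reporter substrate 25nM final, fluorescence read after 10 min (Ex 485/Em 531).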
% is set by controls: 0 for no effect and ±100 for the full control effect; potency is the fitted concentration of half-maximal effect.

| Compound | activity change, negative = inhibition | Potency |
| --- | --- | --- |
| Cc1ccc(C(C(=O)NC2CCCC2)N2CCc3ccccc32)cc1 (stereo not drawn) | 3.43% (inactive) | – |
| COCc1cc(C)nc(SCC[N+](C)(C)CC(=O)Nc2cccc(C(F)(F)F)c2)c1C#N | -16.9% (inactive) | – |
| Cc1ccc(N2CCN(C(=O)CCc3nc4ccccc4[nH]3)CC2)c(C)c1 | 3.76% (inactive) | – |
| O=C(N/N=C/c1ccc(F)cc1)c1cc(-c2ccco2)nc2ccccc12 | – | 2.24 µM (active) |
| CC1(C)CC(=O)C2=C(C1)N(Cc1ccco1)C(=O)NC2(C(F)(F)F)C(F)(F)F | 1.05% (inactive) | – |
| CC1Cc2ccccc2N1C(=O)Cn1c(=O)oc2cc(S(=O)(=O)NC3CCCC3)ccc21 (stereo not drawn) | -0.985% (inactive) | – |
| Cc1ccc(C2=N/C(=C\c3c(C)nn(-c4ccccc4)c3N3CCCC3)C(=O)O2)cc1 | 16.3% (inactive) | – |
| CN=c1scc(-c2ccccc2F)n1/N=C/c1ccc(O)c(O)c1O | – | 10 µM (active) |
| O=C(Nc1cccc(Cl)c1)Nc1nnc(CC2=CCCCC2)s1 | 2.28% (inactive) | – |
| COc1cc(/C=N/NC(=O)c2cc(-c3ccccc3)nc3ccccc23)ccc1O | -2.73% (inactive) | – |
| COc1ccc(CC(NC(C)=O)C(=O)NC2CCN(c3nc(C)cc(C)c3C#N)CC2)c(OC)c1 (stereo not drawn) | -0.767% (inactive) | – |
| COCCn1nnnc1CN(CCc1ccccc1)Cc1cc2ccc(C)cc2[nH]c1=O | 0.684% (inactive) | – |
| Nc1c(C(=O)NCC2CCCO2)sc2nc3c(c(-c4ccco4)c12)CC/C3=C\c1ccco1 (stereo not drawn) | – | 3.16 µM (active) |
| CC(=O)c1ccc(NC(=O)CC(NCCC2=CCCCC2)C(=O)O)cc1 (stereo not drawn) | 2.06% (inactive) | – |
| CCc1c(O)nc(SCC(=O)Nc2ccccc2OC)[nH]c1=O | 0.165% (inactive) | – |
| O=C(O)CP(=O)(c1ccccc1)c1ccccc1 | -0.61% (inactive) | – |
| C[C@@H]1CN([C@@H](C)CO)C(=O)c2cc(NC(=O)CCC(F)(F)F)ccc2O[C@H]1CN(C)S(=O)(=O)c1ccc(Cl)cc1 | 1.64% (inactive) | – |
| Cc1ccc(NC(=O)CCC(=O)OC(C)C(=O)c2ccccc2)cc1 (stereo not drawn) | -2.47% (inactive) | – |
| Cc1ccc2c(c1)c1c3n2CCN(C(=O)Cn2c(-c4ccccc4)noc2=O)C3CCC1 (stereo not drawn) | 0.405% (inactive) | – |
| COc1ccc(S(=O)(=O)NCCSCc2ccco2)cc1OC | – | 10 µM (active) |
| COc1cc2c(C(=O)N3CCN(c4cccc(Cl)c4)CC3)cn(CC(C)C)c(=O)c2cc1OC | -1.58% (inactive) | – |
| CCOC(=O)N1CCN(C(=O)CN(c2ccc(Oc3ccccc3)cc2)S(C)(=O)=O)CC1 | -1.23% (inactive) | – |
| O=c1oc2ccccc2n1Cn1c(=O)oc2ccccc21 | -0.0721% (inactive) | – |
